Source: PubChem BioAssay
NFkB SMM – binders of human NF-kappa-B p105. Small molecule microarray, anti-His fluorescence binding. P19838. AID 624139. calls only. hit rate 1.3% among 17,000;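 active = spot fluorescence over background significantly raised, with a chance value under 7% in all four replicate spots of the compound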;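 note: probe protein is his-tagged human p50 processed subunit at 1 µg/ml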
p53 PUMA act – re-activators of the mutant p53 pathway; SW480 PUMA-promoter luciferase, p53 mutant reactivation; activation, % at 9.98 µM; hit rate 1.5% among 28,000; AID 624151; in the data active = activation above about 52%
Myc binder – binders of human c-Myc. small molecule microarray, His-c-Myc binding, anti-His fluorescence. calls only. P01106. hit rate 1.5% among 17,000;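 active = spot fluorescence over background with P-value below 7% in all four replicate spots, showing protein binding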
Target sequence (P01106 whole entry, looked up): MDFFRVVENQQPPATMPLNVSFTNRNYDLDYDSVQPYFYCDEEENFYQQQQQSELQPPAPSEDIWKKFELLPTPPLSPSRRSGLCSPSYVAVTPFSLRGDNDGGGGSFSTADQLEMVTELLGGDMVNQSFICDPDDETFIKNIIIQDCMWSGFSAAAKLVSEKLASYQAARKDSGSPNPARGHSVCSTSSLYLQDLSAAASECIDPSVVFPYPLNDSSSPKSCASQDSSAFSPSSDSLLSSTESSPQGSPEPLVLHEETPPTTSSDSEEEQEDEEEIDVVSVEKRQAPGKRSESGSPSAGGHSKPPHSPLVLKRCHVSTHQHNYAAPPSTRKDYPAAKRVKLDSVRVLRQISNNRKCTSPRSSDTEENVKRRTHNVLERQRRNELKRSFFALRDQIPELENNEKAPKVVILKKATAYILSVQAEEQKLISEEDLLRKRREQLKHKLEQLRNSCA
mut p53 SMM – binds human mutant p53 on microarray; small molecule microarray binding, anti-GST fluorescence; calls only; hit rate 0.4% among 17,000;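 active = compounds whose four printed spots each glow above background more than chance allows, each with a p-value under 7%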
STAT3 binder – binders of human STAT3. calls only. P40763. AID 624138. hit rate 0.2% among 17,000. Small molecule microarray, His-STAT3 binding, anti-His fluorescence;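 active = compounds whose four printed spots each show fluorescence over background unusually high for their array block, chance value under 7%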
A number is an active result; – = inactive; · = no result shown; + = active, no number. In the library only some 2.6% were active in any assay of this set; here they are far more common.

SMILES | NFkB SMM | p53 PUMA act | Myc binder | mut p53 SMM | STAT3 binder
CCOc1ccccc1CNCCN1CCOCC1 | – | – | + | – | –
C[C@@H]1CCCCO[C@H](CN(C)C(=O)Nc2ccccc2)[C@H](C)CN([C@@H](C)CO)C(=O)c2cc(NC(=O)Nc3ccccc3)ccc2O1 | – | – | – | – | –
COc1ccc(-c2oc3cc(O[C@@H]4O[C@@H](C)[C@H](O)[C@@H](O)[C@H]4O)cc(O)c3c(=O)c2O[C@@H]2O[C@H](CO)[C@@H](O)[C@H](O)[C@H]2O)cc1 | – | – | – | – | –
COc1ccc(NC(=O)CSc2nnc(C)s2)c([N+](=O)[O-])c1 | · | – | · | · | ·
Cc1ccc(NC(=O)COc2ccc3ccccc3c2Br)c([N+](=O)[O-])c1 | · | 64.1 | · | · | ·
C[C@H]1CCCCO[C@@H](CN(C)C(=O)C2CCCCC2)[C@@H](C)CN([C@@H](C)CO)C(=O)c2cc(NS(=O)(=O)c3ccccc3)ccc2O1 | – | – | – | – | –
CCCN(C)C[C@H]1OCCCC[C@@H](C)Oc2ccc(NS(=O)(=O)c3ccc(OC)cc3)cc2C(=O)N([C@H](C)CO)C[C@H]1C | – | – | – | + | –
O=C(COc1ccc2ccccc2c1Br)Nc1cccnc1 | · | 79.9 | · | · | ·
Cc1ccc(F)cc1NC(=O)CSc1nnnn1-c1ccccc1 | · | – | · | · | ·
O=S(=O)(NC1CCN(Cc2cccc(OCCO)c2)CC1)c1cc(C(F)(F)F)ccc1Cl | – | · | – | – | –
COC(=O)c1cccc(-n2c(CCC(=O)O)ccc2-c2cccs2)c1 | – | 62.7 | – | – | –
Cc1ccc(NC(=O)CCCOc2ccccc2)c([N+](=O)[O-])c1 | · | 79.1 | · | · | ·
CC(NC(=O)c1ccccc1NC(=O)c1ccccc1)C(=O)Nc1ccc2ccccc2c1 (configuration not stated) | · | – | · | · | ·
COc1ccc(C2CC(=O)c3c(O)cc(O)cc3O2)cc1O (configuration not stated) | – | 62.8 | – | – | –
C[C@H](CO)N1C[C@H](C)[C@H](CN(C)C(=O)C2CCCCC2)OCCCC[C@H](C)Oc2ccc(NS(=O)(=O)c3ccccc3)cc2C1=O | – | – | – | – | +
O=C1O[C@H](c2ccccc2)[C@H](c2ccccc2)N2[C@H]1[C@@H](C(=O)N1CCCCCCC1)[C@]1(C(=O)Nc3ccc(C#CC4(O)CCCCCC4)cc31)[C@H]2c1ccc(O)cc1 | – | · | – | – | –
C[C@H]1CCCCO[C@@H](CN(C)C(=O)Nc2ccccc2)[C@@H](C)CN([C@@H](C)CO)C(=O)c2cc(NC(=O)C3CCCCC3)ccc2O1 | – | – | + | – | –
COc1ccc(CN2C(=O)C(O)(CC(=O)c3ccc(C)s3)c3ccccc32)cc1OC (configuration not stated) | · | – | · | · | ·
C[C@@H]1CCCCO[C@@H](CN(C)C(=O)CCC(F)(F)F)[C@H](C)CN([C@@H](C)CO)C(=O)c2cc(NC(=O)CCC(F)(F)F)ccc2O1 | + | – | + | – | –
O=c1c(-c2ccc(O)cc2)coc2cc(OC3OC(CO)C(O)C(O)C3O)cc(O)c12 (configuration not stated) | – | 89.7 | – | – | –
O=S(=O)(N[C@@H]1CCCN(Cc2ccc(OCCO)cc2)C1)c1ccc(Cl)cc1 | – | · | – | – | –
COc1ccc(NC(=O)CSc2nc3ccccc3o2)c([N+](=O)[O-])c1 | – | 69.1 | – | – | –
COc1ccc(C#Cc2ccc3c(c2)[C@]2(C(=O)N3)[C@H](c3ccc(O)cc3)N3[C@H](c4ccccc4)[C@H](c4ccccc4)OC(=O)[C@H]3[C@@H]2C(=O)N2CCCCCCC2)cc1 | – | · | – | + | +
CC(=O)Nc1ccccc1NC(=O)COc1ccc2ccccc2c1Br | – | – | – | – | –
COc1c(Cl)cc(Cl)cc1CNCCNCC(C)O (configuration not stated) | – | – | – | + | +
SMILES | NFkB SMM | p53 PUMA act | Myc binder | mut p53 SMM | STAT3 binder
C[C@@H]1CCCCO[C@@H](CN(C)C(=O)C2CCCCC2)[C@@H](C)CN([C@H](C)CO)C(=O)c2cc(NS(=O)(=O)c3ccccc3)ccc2O1 | – | – | – | – | –
COc1ccc(OCC(=O)Nc2ccccc2OC(F)F)cc1 | – | 64.7 | – | – | –
COc1ccc(NC(=O)COc2cc(C)cc(C)c2C)c([N+](=O)[O-])c1 | · | – | · | · | ·
COc1ccc(NC(=O)COc2ccccc2)c([N+](=O)[O-])c1 | · | 71.7 | · | · | ·
O=C1O[C@@H](c2ccccc2)[C@@H](c2ccccc2)N2[C@@H](c3ccc(O)cc3)[C@]3(C(=O)Nc4ccc(C#CC5(O)CCCCCC5)cc43)[C@@H](C(=O)N3CCCCCCC3)[C@H]12 | – | · | – | – | +
C[C@@H]1CN([C@@H](C)CO)C(=O)c2cc(NC(=O)C3CCCCC3)ccc2O[C@@H](C)CCCCO[C@@H]1CN(C)C(=O)C1CCCCC1 | + | · | + | – | –
C[C@H](CO)N1C[C@H](C)[C@H](CN(C)Cc2ccccc2)OCCCC[C@H](C)Oc2ccc(NS(=O)(=O)c3ccccc3)cc2C1=O | – | – | – | + | –
N#CC(C(=Nc1ccccc1)SCc1ccc(Cl)cc1)c1nc2ccccc2[nH]1 (configuration not stated) | · | – | · | · | ·
COc1ccc(NC(=O)C(C)Oc2ccccc2)c([N+](=O)[O-])c1 (configuration not stated) | · | 86.2 | · | · | ·
CCOC(=O)c1ccc(NC(=O)CSc2nccc(=O)[nH]2)cc1 | · | – | · | · | ·
CC(C)(C)c1ccc(S(=O)(=O)NCC(=O)Nc2ccc3c(c2)OCCO3)cc1 | · | – | · | · | ·
C[C@@H]1CCCCO[C@H](CN(C)C(=O)CCC(F)(F)F)[C@H](C)CN([C@@H](C)CO)C(=O)c2cc(NC(=O)CCC(F)(F)F)ccc2O1 | + | – | – | – | –
CCn1c(=O)c2c3c(sc2n2c(SCC(=O)Nc4ccc(Cl)cc4)nnc12)CCCC3 | · | – | · | · | ·
C[C@@H]1CCCCO[C@@H](CN(C)C(=O)CCC(F)(F)F)[C@H](C)CN([C@@H](C)CO)C(=O)c2cc(NC(=O)Cc3ccccc3)ccc2O1 | – | – | – | – | –
COc1ccc(S(=O)(=O)NC2(C(=O)O)CCCCC2)cc1 | · | – | · | · | ·
CCCN(C)C[C@H]1OCCCC[C@@H](C)Oc2ccc(NS(=O)(=O)c3ccc(OC)cc3)cc2C(=O)N([C@H](C)CO)C[C@@H]1C | – | – | – | – | –
C[C@H]1CCCCO[C@H](CN(C)C(=O)C2CCCCC2)[C@@H](C)CN([C@@H](C)CO)C(=O)c2cc(NS(=O)(=O)c3ccccc3)ccc2O1 | + | – | + | – | –
CC1(C)CC(=O)c2c(O)cc(OCC(=O)c3ccccc3)cc2O1 | – | 62.3 | – | – | –
Cc1ccc(NC(=O)C(C)Oc2ccc(Cl)cc2Cl)c([N+](=O)[O-])c1 (configuration not stated) | – | 77.0 | – | – | –
Cc1cc(OCC(=O)Nc2cccnc2)cc(C)c1Cl | · | – | · | · | ·
O=C1c2ccccc2C(=O)N1[C@@H]1CCCN(Cc2ccc(OCCO)cc2)C1 | – | · | – | – | –
CC1(C)CC(=O)c2c(O)cc(OCC(=O)c3ccc(Cl)c(Cl)c3)cc2O1 | · | – | · | · | ·
